According to PubChem BioAssay:
Active and inactive are the calls of the source.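 The calls were made as follows, unless noted: active = inhibition of the reporter signal at or above 50%; inactive = inhibition below 50%.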

Experiments:
[1] = inhibitors of TNFa-induced NFkB p65 translocation, primary screen, imaging, HUVEC, MLSMR starter and 10KST1 sets (AID 438;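 active = inhibition above 20% together with a positive visual image hit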;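 also: compound added about 3h40 before a 20 min TNFalpha stimulation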;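 as to inhibition: signal is the nuclear over cytoplasmic p65 intensity ratio per well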); conditions: HUVEC TNFa-induced p65 nuclear translocation; cell count: measured here: nuclei count (cytotoxicity indicator), at 2.08 µM; inhibition: at 2 µM, stronger effect = higher value, 0% TNFa-plus-vehicle, 100% no-TNFa wells
[2] = reduction of polyQ htt aggregates in cells – imaging, exon1htt(103Q)mCFP cells, high-content imaging, primary screen (AID 483;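 active = visual image review flags a hit and inhibition of aggregation exceeds 20%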;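 also: compound exposure lasted 3 days before fixation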;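 as to nuclei count: percent of the per-plate median nuclei count of sample wells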); conditions: exon1htt(103Q)mCFP cell line, aggregate imaging, at 2 µM; inhibition of aggregation: stronger effect = higher value; nuclei count: measured here: cell count, toxicity
[3] = endothelial E-selectin expression blockers – imaging, HUVEC, immunofluorescence, MLSMR starter and 10KST1 sets, primary screen (AID 487;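 active = visually confirmed hit in the image check and inhibition above 20%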;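 as to inhibition: signal is fraction of cell area covered by stained E-selectin grains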;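 as to nuclei count: 100% = median nuclei count of all wells on the same plate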); conditions: HUVEC TNFalpha-induced E-selectin immunofluorescence imaging, at 2 µM; inhibition: stronger effect = higher value; nuclei count: measured here: cell number, toxicity
[4] = molecular target: Voltage-gated potassium channel subunit beta-2 (Rattus norvegicus) (UniProt P62483); experiment: inhibitors of rat Kvbeta2 reductase activity – biochemical, NADPH fluorescence, primary screen (AID 622;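 active = fluorescence slope higher than the sample average by over 3 SD, cut at about -0.22 in these data, passing the limit was not always enough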;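 also: slope of raw intensity against log time taken from 70 to 1610 s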); conditions: recombinant KvBeta, 4-cyanobenzaldehyde reduction, at 10 µM, stronger effect = higher value
[5] = molecular target: Voltage-gated potassium channel subunit beta-2 (Rattus norvegicus) (UniProt P62483); experiment: enhancers of rat Kvbeta2 NADPH turnover – biochemical, NADPH fluorescence, primary screen (AID 623;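 active = NADPH fluorescence slope more negative than the mean of all samples by about 3 SD, 99.7% confidence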;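 also: fluorescence intensity change per second fitted from 20 to 320 s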); conditions: Recombinant KvBeta, NADPH fluorescence decrease slope, 10 min; at 10 µM; stronger effect = lower value
[6] = molecular target: Alpha-2C adrenergic receptor (Homo sapiens) (UniProt P18825); experiment: compounds altering alpha2C-coupled GIRK flux – cell-based, HEK293 alpha2C/GIRK1/2, thallium flux, primary screen (AID 624;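 active = fluorescence slope after compound addition differing from the mean of all screened samples at 99.7% confidence, in either direction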;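 also: slope of fluorescence ratio to pre-addition baseline per second over 15 to 24 s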); conditions: thallium flux BTC fluorescence, at 10 µM, actives lie on both sides
[7] = blockers of RIG-like receptor reporter activation – cell-based, Sendai virus stimulus, luciferase, 10K MLSCN set, TLR/RLR signaling modifier project, primary screen (AID 602276;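 active = inhibition at or above 50% at 10 µM; inactive = inhibition below 50%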;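 also: firefly luciferase from ISG56 promoter only with Renilla not read in this screen; 0% = Sendai virus plus DMSO and 100% = medium plus DMSO without virus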); conditions: HEK293 RL24 IRF3 luciferase reporter, at 10 µM, stronger effect = higher value
[8] = TLR3 IRF3 reporter activation blockers – cell-based, poly I:C stimulus, luciferase, 10K MLSCN set, primary screen (AID 602277); conditions: HEK293-TLR3 RL24 IRF3 luciferase reporter, at 10 µM, stronger effect = higher value

Voltage-gated potassium channel subunit beta-2 (Rattus norvegicus), sequence (P62483 whole entry, looked up): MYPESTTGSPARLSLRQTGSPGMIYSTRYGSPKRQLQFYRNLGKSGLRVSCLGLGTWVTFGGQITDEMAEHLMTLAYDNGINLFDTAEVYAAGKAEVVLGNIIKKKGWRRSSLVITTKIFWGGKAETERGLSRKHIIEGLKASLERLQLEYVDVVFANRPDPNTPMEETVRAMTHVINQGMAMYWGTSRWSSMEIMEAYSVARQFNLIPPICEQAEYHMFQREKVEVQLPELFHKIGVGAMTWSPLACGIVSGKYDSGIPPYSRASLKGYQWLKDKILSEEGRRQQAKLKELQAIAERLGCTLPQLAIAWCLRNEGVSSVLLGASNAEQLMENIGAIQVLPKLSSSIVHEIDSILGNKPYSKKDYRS
Alpha-2C adrenergic receptor (Homo sapiens), sequence (P18825 whole entry, looked up): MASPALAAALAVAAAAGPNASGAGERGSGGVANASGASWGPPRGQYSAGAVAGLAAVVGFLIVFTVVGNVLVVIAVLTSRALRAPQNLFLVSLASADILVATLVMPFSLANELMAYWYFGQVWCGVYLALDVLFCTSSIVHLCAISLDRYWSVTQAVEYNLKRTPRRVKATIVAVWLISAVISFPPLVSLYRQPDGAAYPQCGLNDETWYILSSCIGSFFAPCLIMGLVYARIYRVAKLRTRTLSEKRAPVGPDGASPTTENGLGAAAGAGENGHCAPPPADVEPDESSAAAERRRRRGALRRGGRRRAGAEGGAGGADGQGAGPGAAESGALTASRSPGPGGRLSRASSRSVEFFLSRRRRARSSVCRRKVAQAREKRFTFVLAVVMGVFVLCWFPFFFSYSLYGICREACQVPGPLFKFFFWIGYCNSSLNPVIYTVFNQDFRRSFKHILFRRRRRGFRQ

| Structure (SMILES) | cell count [1] | inhibition [1] | inhibition of aggregation [2] | nuclei count [2] [%] | inhibition [3] | nuclei count [3] [%] | fluorescence slope [4] | NADPH fluorescence slope [5] | slope [6] | inhibition [7] | inhibition [8] |
| --- | --- | --- | --- | --- | --- | --- | --- | --- | --- | --- | --- |
| Cn1c(=N)n(CC(=O)O)c2ccccc21 | 681 | -13.8% (inactive) | 6.2% (inactive) | 114 | -51.5% (inactive) | 131 | -0.595 (inactive) | -2.3e-05 (inactive) | 0.00551 (inactive) | 9.99% (inactive) | 11.8% (inactive) |
| COc1ccccc1NC(=O)CSc1nnnn1-c1ccc2c(c1)OCO2 | 349 | -9.4% (inactive) | 21.1% (inactive) | 88.6 | -122% (inactive) | 104 | -0.487 (inactive) | 3.9e-05 (inactive) | 0.00668 (inactive) | 12.2% (inactive) | 26.1% (inactive) |
| Cc1ccc(NCC(O)C(O)C(O)CO)cc1C (centres undefined) | 516 | 0.6% (inactive) | 1.3% (inactive) | 115 | -52.4% (inactive) | 128 | -0.455 (inactive) | 5.8e-07 (inactive) | 0.00562 (inactive) | 8.39% (inactive) | 8.99% (inactive) |
| Cc1cc(C(=O)NCCCc2ccccc2)no1 | 765 | -8.2% (inactive) | 0% (inactive) | 105 | -58% (inactive) | 120 | -0.358 (inactive) | -1.1e-05 (inactive) | 0.00425 (inactive) | -11.5% (inactive) | -13.4% (inactive) |
| O=C1CCCC(O)=C1C=Nc1ccc2c(c1)oc1ccccc12 | 403 | 1.7% (inactive) | -0.4% (inactive) | 95.2 | 24.8% (inactive) | 106 | -0.09 (active) | 1.4e-05 (inactive) | 0.00678 (inactive) | -23% (inactive) | -100% (inactive) |
| CCOC(=O)c1ccc2ncc(C(=O)OCC)c(NCCN(C)C)c2c1 | 770 | -3.3% (inactive) | -5.5% (inactive) | 94 | -63.4% (inactive) | 113 | -0.545 (inactive) | -3.1e-05 (inactive) | 0.00656 (inactive) | 10% (inactive) | 44% (inactive) |
| O=c1[nH]c(=O)n(C2CCCCCC2)c(O)c1C=NCc1ccc(F)cc1 | 666 | 5% (inactive) | 0.1% (inactive) | 109 | 3% (inactive) | 110 | -0.321 (inactive) | 3.1e-05 (inactive) | 0.00576 (inactive) | 14.6% (inactive) | 26.9% (inactive) |
| Cc1cc(NC(=O)CSc2nc3c(c(=O)n2Cc2ccccc2)SC(C)C3)no1 (centres undefined) | 554 | 8% (inactive) | -16.2% (inactive) | 77.3 | 15.8% (inactive) | 86.8 | -0.417 (inactive) | -6.8e-05 (inactive) | 0.00456 (inactive) | -14.3% (inactive) | -5.37% (inactive) |
| CCOC(=O)Cn1nnnc1C(C(C)C)N(Cc1cc2c(C)cc(C)cc2[nH]c1=O)C1CCCC1 (centres undefined) | 666 | -13.4% (inactive) | -17.6% (inactive) | 97.7 | 39.1% (inactive) | 106 | -0.498 (inactive) | 1.1e-05 (inactive) | 0.0076 (inactive) | -15.9% (inactive) | 10.4% (inactive) |
| COC(=O)C1C(=O)c2c([nH]c(C(=O)OCCOC(C)C)c2C)CC1C (centres undefined) | 304 | -3.3% (inactive) | -11.8% (inactive) | 112 | -46.9% (inactive) | 117 | -0.393 (inactive) | -5.7e-05 (inactive) | 0.00401 (inactive) | -33.4% (inactive) | -43.7% (inactive) |
| COc1ccccc1CNC(=O)CCNC(=O)Cn1ccc2ccccc2c1=O | 749 | -23.7% (inactive) | 8.2% (inactive) | 107 | -16.3% (inactive) | 116 | 0.0111 (inactive) | -1.6e-05 (inactive) | 0.00394 (inactive) | 7.16% (inactive) | 6.29% (inactive) |
| CCOC(=O)N1CCC(NC(=O)CSCc2nc(-c3cccc(OC)c3)oc2C)CC1 | 292 | 4.4% (inactive) | -9% (inactive) | 94.6 | -30.2% (inactive) | 124 | -0.498 (inactive) | -5.4e-05 (inactive) | 0.00445 (inactive) | 9% (inactive) | -6.15% (inactive) |
| COc1ccccc1OCC(=O)N1CCNC1=O | 652 | 2.2% (inactive) | -1.9% (inactive) | 101 | -78.6% (inactive) | 104 | -0.548 (inactive) | -4.2e-06 (inactive) | 0.00602 (inactive) | 0.107% (inactive) | 20.1% (inactive) |
| Cc1csc(NC(=O)c2ccco2)n1 | 464 | -3.3% (inactive) | -1.8% (inactive) | 109 | -72% (inactive) | 131 | -0.32 (inactive) | -1.3e-06 (inactive) | 0.00701 (inactive) | -20.1% (inactive) | -56.9% (inactive) |
